Results as given in PubChem BioAssay (NCI).
Compounds without any hit were thinned out: in the full panel of roughly 79,000, 15% have a hit. Values without a mark were called inactive. Calls of active or inactive are those of the source. No stated cut-off is given here; in the data, active means growth inhibition above about 70%; inactive means the rest.

Columns and labels:
[1] = NCI Yeast Anticancer Drug Screen. Data for the wt1 strain (AID 149);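 further: 0% = growth of vehicle-treated wt1 cultures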; details: S. cerevisiae wt1 strain (SPY 50644) growth inhibition, stronger effect = higher value
Summary of the method: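 Compounds are added to wt1 yeast cultures. Growth is then measured. Inhibition is expressed relative to vehicle-treated controls.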

[2] = NCI Yeast Anticancer Drug Screen. Data for the rad50EPP+ strain (AID 151);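 further: 0% = growth of vehicle-treated control cultures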; details: S. cerevisiae rad50 mutant strain, stronger effect = higher value
Summary of the method: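 Growth inhibition read against vehicle controls in rad50EPP+ yeast, a strain altered in DNA damage repair, after compound exposure.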

[3] = NCI Yeast Anticancer Drug Screen. Data for the mgt1 strain (AID 153); details: S. cerevisiae mgt1 mutant growth inhibition, stronger effect = higher value
Summary of the method: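 mgt1 yeast grown with test compound; read-out is growth inhibition versus vehicle-treated cultures.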

[4] = NCI Yeast Anticancer Drug Screen. Data for the rad50 strain (AID 155);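 further: 0% = growth of vehicle-only cultures of the same strain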; details: S. cerevisiae rad50 strain growth inhibition, stronger effect = higher value
Summary of the method: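 Inhibition values express reduced yeast growth in compound-treated cultures relative to vehicle-treated controls.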

[5] = NCI Yeast Anticancer Drug Screen. Data for the mec2-1 strain (AID 157); details: S. cerevisiae mec2-1 strain, stronger effect = higher value
Summary of the method: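 Yeast mec2-1 mutant treated with compound. Readout: growth inhibition vs vehicle controls.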

[6] = NCI Yeast Anticancer Drug Screen. Data for the rad14 strain (AID 159);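 further: 0% = growth of vehicle-treated control cultures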; details: S. cerevisiae rad14 strain growth inhibition, stronger effect = higher value
Summary of the method: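 A mutant yeast strain defective in DNA damage repair is treated with compound; inhibition of its growth is scored against untreated, vehicle-exposed cultures.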

[7] = NCI Yeast Anticancer Drug Screen. Data for the sgs1 mgt1 strain (AID 161);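 further: 0% = growth of cultures given vehicle only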; details: S. cerevisiae sgs1 mgt1 strain, stronger effect = higher value
Summary of the method: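 Mutant yeast exposed to compound; growth scored against vehicle-only wells.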

[8] = NCI Yeast Anticancer Drug Screen. Data for the CLN2oe strain (AID 163);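 further: 0% = growth of vehicle-only control cultures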; details: S. cerevisiae CLN2oe strain, stronger effect = higher value
Summary of the method: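 Read-out: yeast growth inhibition, expressed relative to vehicle-only controls. The strain bears an engineered cell-cycle alteration.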

[9] = NCI Yeast Anticancer Drug Screen. Data for the bub3 strain (AID 167); details: S. cerevisiae bub3 mutant strain, stronger effect = higher value
Summary of the method: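 Steps: expose the mutant yeast strain to compound; grow alongside vehicle-treated cultures; measure growth; express inhibition against the vehicle cultures.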

[10] = NCI Yeast Anticancer Drug Screen. Data for the wt2 strain (AID 169);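 further: 0% = growth of vehicle-treated yeast cultures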; details: S. cerevisiae wt2 strain growth inhibition, stronger effect = higher value
Summary of the method: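 Read-out: growth inhibition versus vehicle-treated control cultures after compound exposure of the yeast strain.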

[11] = NCI Yeast Anticancer Drug Screen. Data for the mlh1 strain (AID 171);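 further: 0% = growth of vehicle-treated control cultures of the same strain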; details: S. cerevisiae mlh1 strain growth inhibition, stronger effect = higher value
Summary of the method: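 Read-out: growth inhibition versus vehicle controls. Strain: engineered yeast with a defined DNA repair or cell cycle defect, compound-treated.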

[12] = NCI Yeast Anticancer Drug Screen. Data for the sgs1 strain (AID 173);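 further: 0% = growth of vehicle-only control cultures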; details: S. cerevisiae sgs1 mutant, stronger effect = higher value
Summary of the method: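 Read-out: yeast growth inhibition relative to vehicle controls, following compound exposure of a strain with a defined DNA repair/cell cycle alteration.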

[13] = NCI Yeast Anticancer Drug Screen. Data for the mlh1 rad18 strain (AID 175); details: S. cerevisiae mlh1 rad18 strain growth inhibition, stronger effect = higher value
Summary of the method: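 Yeast w/ defined DNA-repair lesions; compound exposure; growth vs vehicle controls → % inhibition.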

[14] = NCI Yeast Anticancer Drug Screen. Data for the rad18 strain (AID 177); details: S. cerevisiae rad18 mutant growth inhibition, stronger effect = higher value
Summary of the method: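 Readout: growth inhibition vs vehicle controls. Cells: genetically altered yeast strain, DNA repair defect.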

[15] = NCI Yeast Anticancer Drug Screen. Data for the cln2 rad14 strain (AID 165);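 further: 0% = growth equal to vehicle treated cultures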; details: S. cerevisiae cln2 rad14 strain, stronger effect = higher value
Summary of the method: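 cln2 rad14 yeast strain; compound exposure; growth inhibition read vs vehicle controls.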

[16] = at 5.0 µM (retest, dose inferred, filed as 0.5)
[17] = at 50.0 µM (retest, dose inferred, filed as 5.0)

In the case of `CC(C)c1ccc(C2NC(=S)NC3=C2c2ccccc2C3=O)cc1` (configuration not stated), the growth inhibition ([1]; at 1.2 µM) is reported as 16%, the growth inhibition ([1]; at 3.7 µM) is reported as 6% and the growth inhibition ([1]; at 11.0 µM) is reported as 18%. The growth inhibition ([1]; at 33.0 µM) was 17%, the growth inhibition ([1]; at 100.0 µM) was 17% and the growth inhibition ([2]; at 1.2 µM) was 23%. For the same compound, the growth inhibition ([2]; at 3.7 µM) was 21%, the growth inhibition ([2]; at 11.0 µM) was 16% and the growth inhibition ([2]; at 33.0 µM) was 15%. It also gave a growth inhibition ([2]; at 100.0 µM) of 3%, a growth inhibition ([3]; at 1.2 µM) of 3% and a growth inhibition ([3]; at 3.7 µM) of -4%. The growth inhibition ([3]; at 11.0 µM) was 7%, the growth inhibition ([3]; at 33.0 µM) was 19% and the growth inhibition ([3]; at 100.0 µM) was 50%. For the same compound, the growth inhibition ([4]; at 1.2 µM) was 24%, the growth inhibition ([4]; at 3.7 µM) was 24% and the growth inhibition [4, 16] was 22%. It also gave a growth inhibition ([4]; at 11.0 µM) of 27%, a growth inhibition ([4]; at 33.0 µM) of 32% and a growth inhibition [4, 17] of 31%. For the same compound, the growth inhibition ([4]; at 50.0 µM) was 86.8% (active), the growth inhibition ([4]; at 100.0 µM) was 54% and the growth inhibition ([5]; at 1.2 µM) was 17%. The growth inhibition ([5]; at 3.7 µM) was 11%, the growth inhibition [5, 16] was -8% and the growth inhibition ([5]; at 11.0 µM) was -7%. The growth inhibition ([5]; at 33.0 µM) was 9%, the growth inhibition [5, 17] was -11% and the growth inhibition ([5]; at 50.0 µM) was 64.1%. For the same compound, the growth inhibition ([5]; at 100.0 µM) was 28%, the growth inhibition ([6]; at 1.2 µM) was -8% and the growth inhibition ([6]; at 3.7 µM) was -14%. For the same compound, the growth inhibition ([6]; at 11.0 µM) was -18%, the growth inhibition ([6]; at 33.0 µM) was -20% and the growth inhibition ([6]; at 100.0 µM) was 11%. For the same compound, the growth inhibition [7, 16] was 43%, the growth inhibition [7, 17] was 24% and the growth inhibition ([7]; at 50.0 µM) was 78% (active). The growth inhibition ([8]; at 1.2 µM) was -9%, the growth inhibition ([8]; at 3.7 µM) was -5% and the growth inhibition ([8]; at 11.0 µM) was -5%. For the same compound, the growth inhibition ([8]; at 33.0 µM) was -8%, the growth inhibition ([8]; at 100.0 µM) was 18% and the growth inhibition ([9]; at 1.2 µM) was -3%. For the same compound, the growth inhibition ([9]; at 3.7 µM) was 4%, the growth inhibition [9, 16] was -25% and the growth inhibition ([9]; at 11.0 µM) was 27%. The growth inhibition ([9]; at 33.0 µM) was 81% (active), the growth inhibition [9, 17] was 87% (active) and the growth inhibition ([9]; at 50.0 µM) was 89.7% (active). The growth inhibition ([9]; at 100.0 µM) was 88% (active), the growth inhibition ([10]; at 1.2 µM) was 0% and the growth inhibition ([10]; at 3.7 µM) was 1%. It also gave a growth inhibition ([10]; at 11.0 µM) of 14%, a growth inhibition ([10]; at 33.0 µM) of 22% and a growth inhibition ([10]; at 100.0 µM) of 41%. It also gave a growth inhibition ([11]; at 1.2 µM) of 10%, a growth inhibition ([11]; at 3.7 µM) of -1% and a growth inhibition ([11]; at 11.0 µM) of 3%. It also gave a growth inhibition ([11]; at 33.0 µM) of 26%, a growth inhibition ([11]; at 100.0 µM) of 52% and a growth inhibition ([12]; at 1.2 µM) of 23%. For the same compound, the growth inhibition ([12]; at 3.7 µM) was 12%, the growth inhibition ([12]; at 11.0 µM) was 16% and the growth inhibition ([12]; at 33.0 µM) was 26%. The growth inhibition ([12]; at 100.0 µM) was 43%, the growth inhibition [13, 16] was -36% and the growth inhibition [13, 17] was 32%. For the same compound, the growth inhibition ([13]; at 50.0 µM) was 74.1% (active), the growth inhibition ([14]; at 1.2 µM) was 2% and the growth inhibition ([14]; at 3.7 µM) was 8%. For the same compound, the growth inhibition ([14]; at 11.0 µM) was 10%, the growth inhibition ([14]; at 33.0 µM) was 13% and the growth inhibition ([14]; at 100.0 µM) was 38%.

Compound `COC1=C(N=[N+]=[N-])C(=O)c2ncccc2C1=O` has a growth inhibition ([1]; at 1.2 µM) of 3%, a growth inhibition ([1]; at 3.7 µM) of 6% and a growth inhibition ([1]; at 11.0 µM) of 10%. For the same compound, the growth inhibition ([1]; at 33.0 µM) was 52%, the growth inhibition ([1]; at 100.0 µM) was 92% (active) and the growth inhibition ([2]; at 1.2 µM) was 31%. The growth inhibition ([2]; at 3.7 µM) was 60%, the growth inhibition ([2]; at 11.0 µM) was 89% (active) and the growth inhibition ([2]; at 33.0 µM) was 94% (active). The growth inhibition ([2]; at 100.0 µM) was 95% (active), the growth inhibition ([3]; at 1.2 µM) was 10% and the growth inhibition ([3]; at 3.7 µM) was 7%. For the same compound, the growth inhibition ([3]; at 11.0 µM) was 31%, the growth inhibition ([3]; at 33.0 µM) was 81% (active) and the growth inhibition ([3]; at 100.0 µM) was 94% (active). The growth inhibition ([4]; at 1.2 µM) was 56%, the growth inhibition ([4]; at 3.7 µM) was 84% (active) and the growth inhibition [4, 16] was 86% (active). For the same compound, the growth inhibition ([4]; at 11.0 µM) was 93% (active), the growth inhibition ([4]; at 33.0 µM) was 94% (active) and the growth inhibition [4, 17] was 95% (active). For the same compound, the growth inhibition ([4]; at 50.0 µM) was 82.2% (active), the growth inhibition ([4]; at 100.0 µM) was 95% (active) and the growth inhibition ([5]; at 1.2 µM) was 6%. For the same compound, the growth inhibition ([5]; at 3.7 µM) was 38%, the growth inhibition [5, 16] was 38% and the growth inhibition ([5]; at 11.0 µM) was 68%. The growth inhibition ([5]; at 33.0 µM) was 93% (active), the growth inhibition [5, 17] was 94% (active) and the growth inhibition ([5]; at 50.0 µM) was 85.5% (active). For the same compound, the growth inhibition ([5]; at 100.0 µM) was 96% (active), the growth inhibition ([6]; at 1.2 µM) was -2% and the growth inhibition ([6]; at 3.7 µM) was 10%. For the same compound, the growth inhibition ([6]; at 11.0 µM) was 44%, the growth inhibition ([6]; at 33.0 µM) was 91% (active) and the growth inhibition ([6]; at 100.0 µM) was 96% (active). For the same compound, the growth inhibition [7, 16] was 42%, the growth inhibition [7, 17] was 93% (active) and the growth inhibition ([7]; at 50.0 µM) was 82.3% (active). For the same compound, the growth inhibition [15, 16] was 24%, the growth inhibition [15, 17] was 93% (active) and the growth inhibition ([15]; at 50.0 µM) was 80.5% (active). It also gave a growth inhibition ([9]; at 1.2 µM) of 7%, a growth inhibition ([9]; at 3.7 µM) of 18% and a growth inhibition [9, 16] of -4%. The growth inhibition ([9]; at 11.0 µM) was 18%, the growth inhibition ([9]; at 33.0 µM) was 72% (active) and the growth inhibition [9, 17] was 88% (active). The growth inhibition ([9]; at 50.0 µM) was 78% (active), the growth inhibition ([9]; at 100.0 µM) was 94% (active) and the growth inhibition ([10]; at 1.2 µM) was -55%. For the same compound, the growth inhibition ([10]; at 3.7 µM) was -12%, the growth inhibition ([10]; at 11.0 µM) was 49% and the growth inhibition ([10]; at 33.0 µM) was 92% (active). For the same compound, the growth inhibition ([10]; at 100.0 µM) was 95% (active), the growth inhibition ([11]; at 1.2 µM) was 10% and the growth inhibition ([11]; at 3.7 µM) was 6%. The growth inhibition ([11]; at 11.0 µM) was 21%, the growth inhibition ([11]; at 33.0 µM) was 80% (active) and the growth inhibition ([11]; at 100.0 µM) was 94% (active). The growth inhibition ([12]; at 1.2 µM) was 8%, the growth inhibition ([12]; at 3.7 µM) was 30% and the growth inhibition ([12]; at 11.0 µM) was 56%. For the same compound, the growth inhibition ([12]; at 33.0 µM) was 84% (active), the growth inhibition ([12]; at 100.0 µM) was 94% (active) and the growth inhibition [13, 16] was 69%. For the same compound, the growth inhibition [13, 17] was 95% (active), the growth inhibition ([14]; at 1.2 µM) was 60% and the growth inhibition ([14]; at 3.7 µM) was 89% (active). For the same compound, the growth inhibition ([14]; at 11.0 µM) was 94% (active), the growth inhibition ([14]; at 33.0 µM) was 96% (active) and the growth inhibition ([14]; at 100.0 µM) was 96% (active).
